For 35 compounds, inhibition results are on record in PubChem BioAssay AID811 (The Scripps Research Institute Molecular Screening Center, 2007).

As a reminder, the inhibition is the change of the read-out against control, counted positive when it falls.

Each structure is given as a SMILES string. Out of some 16,000 compounds screened, about 10 (0.06%) were called active. Cut-off read from the data, not from the text of the source: active = inhibition above about 45%; inactive = the rest. The list comes from a sample in which actives are over-represented; it also holds similar structures and randomly drawn compounds.

Sequence of Toll-like receptor 4 (Homo sapiens) (O00206 whole entry, looked up): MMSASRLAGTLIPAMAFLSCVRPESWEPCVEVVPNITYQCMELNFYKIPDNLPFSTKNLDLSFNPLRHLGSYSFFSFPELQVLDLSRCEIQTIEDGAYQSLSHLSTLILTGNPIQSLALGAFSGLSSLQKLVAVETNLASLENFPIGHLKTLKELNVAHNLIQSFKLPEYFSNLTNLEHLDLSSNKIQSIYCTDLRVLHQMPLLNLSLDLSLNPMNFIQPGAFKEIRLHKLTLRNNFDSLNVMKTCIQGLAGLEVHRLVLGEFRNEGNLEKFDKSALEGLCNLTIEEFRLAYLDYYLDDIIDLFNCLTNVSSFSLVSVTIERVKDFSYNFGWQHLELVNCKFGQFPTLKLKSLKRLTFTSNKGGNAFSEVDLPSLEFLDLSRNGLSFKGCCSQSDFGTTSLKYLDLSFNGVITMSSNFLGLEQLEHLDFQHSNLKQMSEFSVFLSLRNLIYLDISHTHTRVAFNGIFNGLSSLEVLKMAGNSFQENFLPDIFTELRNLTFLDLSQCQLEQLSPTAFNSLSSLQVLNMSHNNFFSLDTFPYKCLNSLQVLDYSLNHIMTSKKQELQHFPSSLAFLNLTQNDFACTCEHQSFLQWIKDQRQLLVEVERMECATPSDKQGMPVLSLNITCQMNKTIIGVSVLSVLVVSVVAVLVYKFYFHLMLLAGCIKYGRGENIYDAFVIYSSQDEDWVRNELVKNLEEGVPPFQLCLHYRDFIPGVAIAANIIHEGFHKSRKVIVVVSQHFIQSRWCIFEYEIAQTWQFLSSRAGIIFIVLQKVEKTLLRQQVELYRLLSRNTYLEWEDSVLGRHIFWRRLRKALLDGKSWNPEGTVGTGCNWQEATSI

This test concerns the target Toll-like receptor 4 (Homo sapiens) (UniProt O00206). Kind of test: blocks binding of human TLR4 to MyD88 (AID 811). The settings on record: Cell-based TLR4-MyD88 binding inhibition assay; at 10 µM; hits give high values.
Consider `CC(C)CC(F)Cc1cnc(=O)[nH]c1` (stereo not given), for which the inhibition is -2.36% (inactive).

On to `O=S(=O)(CCSc1ccc(C(F)(F)F)cn1)CCSc1ccc(C(F)(F)F)cn1`, for which the inhibition is 2.94% (inactive). Take `N#Cc1c(N)nc2c3c1NC(O)(c1ccccc1)C(C#N)C3c1cc(Cl)ccc1O2` (stereo not given): the inhibition is -1.34% (inactive). For `COc1ccc(COCC(O)CN2CCN(c3ccc(C(F)(F)F)cn3)CC2)cc1` (stereo not given), the inhibition is -3.92% (inactive). On to `CCOC(=O)Cn1cc(Cl)ccc1=O`, for which the inhibition is -0.56% (inactive).

Consider `C=CCn1c(SCC(=O)Nc2nnc(-c3cccs3)s2)nnc1-c1ccco1`, for which the inhibition is -3.96% (inactive). The result for `CCOC(=O)c1nnc2c(Br)c(C)nn2c1C` reads 0.26% (inactive). The figure for `CSc1nc(N)c2ccccc2n1` is -9.58% (inactive); for `O=c1[nH]c2c(=O)[nH]c(=S)[nH]c2nc1/C=C(\O)c1ccccc1` it is -4.76% (inactive).

Take `O=C(CCc1ccc(O)cc1)N/N=C/c1cc(Cl)cc(Cl)c1O`: the inhibition was -1.07% (inactive). Take `O=c1[nH]c2cc(Cl)c(Cl)cc2n1-c1ccncc1`: the inhibition is -5.56% (inactive).

For the compound `Cc1noc(C)c1S(=O)(=O)N1CCN(C2c3ccccc3-c3ccccc32)CC1`, the inhibition is -0.47% (inactive). The figure for `N/C(=N\OC(=O)c1ccc([N+](=O)[O-])o1)c1ccc(OCc2ccc(Cl)cc2)c(Cl)c1` is -0.21% (inactive); for `COc1ccc(-c2csc(-c3cc(C)on3)n2)cc1` it is 7.05% (inactive). On to `O=C(Nn1cnnc1)c1cccs1`, for which the inhibition was 1.09% (inactive). Regarding `N/C(=N\S(=O)(=O)c1ccc(Cl)cc1)N1CCOCC1`, the inhibition was -3.11% (inactive). With `O=C(CSc1nc2ccccc2o1)N1CCC(n2cccc2)CC1`, the inhibition was -8.01% (inactive). The figure for `O=C(O)c1nccnc1C(=O)NCCSCc1c(F)cccc1Cl` is -7.53% (inactive); for `N#Cc1cccnc1NNC(=O)c1ccccc1C(=O)O` it is 4.06% (inactive); for `COc1ccc(OC)c(CCCc2cc(OC)ccc2OC)c1` it is -1.32% (inactive). The result for `OCCNc1nc2ccccc2[nH]1` reads -3.29% (inactive); that for `Cc1ccc2oc(=O)n(CC/C(N)=N/OC(=O)c3ccc(C(F)(F)F)nc3C)c2c1`, 8.34% (inactive). The result for `N/C(=N\OC(=O)c1ccc(Cl)cc1)c1cccc(CS(=O)(=O)c2ccccn2)c1` reads -5.81% (inactive); that for `CCOC(=O)C1=C(C)NC(=O)NC1c1ccc(-c2cccc([N+](=O)[O-])c2)o1` (stereo not given), -3.21% (inactive).

For `Cc1c(S(=O)(=O)c2ccc(Cl)cc2)csc1C(=O)Nc1ccc2c(c1)OCCO2`, the inhibition was -2.01% (inactive). The result for `O=C(N/N=C/c1ccc(Cl)cc1Cl)/C(=C/c1cccs1)NC(=O)c1ccccc1` reads -7.21% (inactive); that for `Cc1ccc2c(c1)C(=O)C(=O)S2`, 6.48% (inactive). As for `O=C(O)CCC(=O)Nc1ccccc1`, the inhibition is 0.27% (inactive).

For `O=C(NCc1ccccc1)c1cc2sccc2s1`, the inhibition was 3.11% (inactive). The figure for `CCOC(=O)CNC(=O)c1ccc(-c2cccc([N+](=O)[O-])c2)o1` is 2.51% (inactive); for `Cc1cccc(-c2noc(NC(=O)O/N=C/c3ccccc3)n2)c1` it is 5.92% (inactive). The result for `COc1ccc(/C=N/Nc2nc(C)cc(=O)[nH]2)c(OC)c1` reads -3.66% (inactive); that for `O=C(NNc1ccccc1C(F)(F)F)NS(=O)(=O)c1ccc(Cl)cc1`, 2.98% (inactive); that for `Cc1cc(NC(=O)c2cc(-c3ccccc3)c(C(F)(F)F)s2)no1`, -1.45% (inactive). With `NS(=O)(=O)c1cc(Br)ccc1I`, the inhibition was -0.48% (inactive).
